According to ChEMBL document CHEMBL3433997, “St. Jude Leishmania screening dataset” (2016):

Tests used:
Assay type in all cases: functional
[1] = target: Solute carrier family 2, facilitated glucose transporter member 1 (Homo sapiens) (UniProt P11166); assay: ST_JUDE_LEISH: Cytotoxicity at 2uM final concentration against transgenic Leishmania Mexicana promastigotes LmGLUT1 that are glucose transport deficient and complemented with the human glucose transporter GLUT1. Activity is measured by DNA content using SYBR green in vitro
Chain of Solute carrier family 2, facilitated glucose transporter member 1 (Homo sapiens) (P11166 whole entry): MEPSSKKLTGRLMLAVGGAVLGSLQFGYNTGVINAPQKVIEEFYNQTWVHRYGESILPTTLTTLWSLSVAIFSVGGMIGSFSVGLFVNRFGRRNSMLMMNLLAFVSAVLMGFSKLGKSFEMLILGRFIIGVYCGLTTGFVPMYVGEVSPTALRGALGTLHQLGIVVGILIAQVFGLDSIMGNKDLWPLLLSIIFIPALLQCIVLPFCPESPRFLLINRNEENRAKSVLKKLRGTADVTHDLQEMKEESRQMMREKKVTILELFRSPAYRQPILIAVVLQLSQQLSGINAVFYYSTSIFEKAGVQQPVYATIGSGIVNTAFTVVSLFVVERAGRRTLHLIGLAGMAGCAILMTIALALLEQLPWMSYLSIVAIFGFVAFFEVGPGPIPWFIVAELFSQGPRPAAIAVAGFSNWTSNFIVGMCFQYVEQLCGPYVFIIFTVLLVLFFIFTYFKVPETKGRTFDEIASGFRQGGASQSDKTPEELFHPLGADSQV

[2] = target: Hexose transporter 1 (Plasmodium falciparum) (UniProt O97467); assay: ST_JUDE_LEISH: Cytotoxicity at 2uM final concentration against transgenic Leishmania Mexicana promastigotes LmPfHT that are glucose transport deficient and complemented with the Plasmodium falciparum hexose transporter. Activity is measured by DNA content using SYBR green in vitro
[3] = target: Glucose transporter (Leishmania mexicana) (UniProt O61059); assay: ST_JUDE_LEISH: Cytotoxicity at 2uM final concentration against transgenic Leishmania Mexicana promastigotes LmGT2 that are glucose transport deficient and complemented with the L. Mexicana glucose transporter 2. Activity is measured by DNA content using SYBR green in vitro

Row | SMILES | inhibition [1] [%] | inhibition [2] [%] | inhibition [3] [%]
1 | c1cc(CN2CCCCC2)cc(-c2cccc(-c3nc4ccccc4[nH]3)c2)c1 | 1.27 | 2.94 | -0.15
2 | O=C(Nc1ccc(Cl)cc1)c1ccc(S(=O)(=O)NCC2CCN(CC3CCCCC3)CC2)cc1 | 2.97 | 1.04 | 1.4
3 | COCCN(C)CCCOc1cc2c(cc1OC)ncn2-c1cc(OCc2ccccc2C(F)(F)F)c(C(N)=O)s1 | 2.27 | 4.55 | 1.49
4 | CN1CCC(C(=O)N(Cc2ccc(-c3ccc(CNCCc4ccccc4)cn3)cc2)Cc2cccc(F)c2)CC1 | 3.52 | 0.98 | 4.08
5 | Cc1cccc(C(=O)NC(NC(=S)Nc2ccc([N+](=O)[O-])cc2)C(Cl)(Cl)Cl)c1 (stereo unspecified) | 3.68 | 3.52 | -0.6
6 | CCOCCCn1c(=N)c(C(=O)NC(C)c2ccccc2)cc2c(=O)n3cccc(C)c3nc21 (stereo unspecified) | 7.84 | 6.01 | 3.81
7 | Cc1cccc(NC(c2cccs2)c2c(NC(=O)c3ccccc3)sc(C)c2C)n1 (stereo unspecified) | 6.21 | 3.93 | 2.13
8 | O=C(Cc1cccc2ccccc12)NC1CCN(c2ccnc3cc(Cl)ccc23)C1 (stereo unspecified) | -2.29 | -1.67 | -0.88
9 | CC(C)CNCc1cccc(-c2cccc(CN(CCCN3CCN(C)CC3)C(=O)NC3CCCCC3)c2)c1 | 0.8 | 0.99 | -0.56
10 | COc1ccc(-c2ccc3c(-c4ccc(F)cc4)cnc(N)c3c2)cn1 | -1.25 | -1.33 | -0.22
11 | CC(C)Oc1ccc2c(c1)OC(c1ccccc1)(C(F)(F)F)NC2=O (stereo unspecified) | 14.6 | 12.2 | 7.18
12 | Cn1nccc1C(=O)NCCNCc1cccc(-c2ccc(-c3nc4ccccc4[nH]3)cc2)c1 | 0.23 | 0.79 | -1.98
13 | CCN(CCCN1CCCCC1)c1cc(C)nc(Nc2ccc(Cl)c(C(F)(F)F)c2)n1 | 0.03 | -0.3 | -1.78
14 | CCCOC(=O)c1ccc(OCCCON2C(=N)N=C(N)NC2(C)C)cc1 | 2.28 | -0.38 | 5.01
15 | Cc1cc(Cl)ccc1NC(=O)Nc1ccc2nccc(N3CCN(C)CC3)c2c1 | 3.07 | 6.28 | 5.6
16 | CCN(CC)c1ccc2nc(N)nc(N)c2c1Cl | 5.94 | 6.11 | 4.52

Row | SMILES | inhibition [1] [%] | inhibition [2] [%] | inhibition [3] [%]
17 | CCOC(=O)c1ccc(NC(=O)Nc2cccc(-c3cccc(-c4nc5cc(F)ccc5[nH]4)c3)c2)cc1 | 0.68 | 2.75 | 3.67
18 | O=C(Nc1cccc(-c2nn3ccccc3c2-c2ccnc(Nc3cccc(F)c3)n2)c1)c1c(F)ccc(F)c1Cl | 9.38 | 10.4 | 6.24
19 | OC(CNCc1ccccc1OCc1ccccc1)c1cc(C(F)(F)F)cc(C(F)(F)F)c1 (stereo unspecified) | 8.75 | 10.9 | 4.23
20 | COc1ccc(N2CCN(CCCCNCc3ccc(NC(=O)c4cc(Cl)cc(Cl)c4)cc3)CC2)c(OC)c1 | 3.33 | 2.32 | 1.31
21 | CC(=O)Nc1ccc(C(=O)Nc2cccc(-c3ccc(-c4nc5cc(F)ccc5[nH]4)cc3)c2)cn1 | -1.01 | 2.17 | 0.38
22 | Cc1ccc(NC(C)C(=O)Nc2ccc(C#N)cc2)cc1S(=O)(=O)N1CCCCC1 (stereo unspecified) | 58.5 | 71.8 | 58.8
23 | CC(C)CCN1CCCN(Cc2cccc(NC(=O)c3cc4ccccc4s3)c2)CC1 | -0.92 | 0.43 | 2.29
24 | COc1ccc(C2CC(=O)C3=C(C2)NC(C)=C(C(=O)OC(C)C)C3c2c(F)cccc2Cl)cc1OC (stereo unspecified) | 2.24 | 0.57 | 0.75
25 | Cn1nc(-c2ccc(NC(=O)Nc3ccc4ccccc4c3)c(F)c2)c2cnc(NCCN3CCOCC3)nc21 | 5.52 | 4.79 | 1.17
26 | Cc1[nH]c(C)c(-c2ccc(/C=C/c3ccccn3)cc2)c(=O)c1Cl | 4.28 | 4.49 | 5.12
27 | Cc1noc(C)c1-c1cccc(CNCc2cccc(-c3ccc(-c4nc5cccc(C)c5[nH]4)s3)c2)c1 | 2.85 | 2.47 | 2.66
28 | COc1ccc(Cl)cc1S(=O)(=O)Nc1cccc(CCN2CCC(N3CCCCC3)CC2)c1 | 2.48 | 4.55 | 0.15
29 | COc1ccc(Cc2c(Cl)nc3nc(N)nc(N)c3c2C)c(OC)c1OC | 5.35 | 12.4 | 5.26
30 | Cc1cc(C)cc(-n2c(C)cc(/C=C3\SC(=Nc4ccc(Cl)cc4)NC3=O)c2C)c1 | 5.26 | 7.1 | 1.22
31 | Cc1cc(N2CC=CCC2)nc(NC(=N)Nc2ccc(Cl)cc2)n1 | 6.87 | 7.74 | 6.89
32 | O=C(Nc1ccc(Cl)c(Cl)c1)N1CCC(NCc2cccc([N+](=O)[O-])c2)CC1 | 4.54 | 1.1 | 3.26
